Data as given in PubChem BioAssay AID463173 (ICCB-Longwood Screening Facility, Harvard Medical School, 2010).
Screen size: about 52,000 compounds; about 4,300 (8.3%) were called active. This is one part of a sample in which actives are shown more often than they occur. Rule as the data show it: active = survival mostly below about 52% (no sharp cut-off); inactive = mostly above about 56%.

test system: DeltatarO mutant; test: S. aureus survival, RN4220 and DeltatarO strains – OD600, teichoic acid synthesis inhibitors, primary screen (AID 463173); conditions: S. aureus RN4220 wild type/DeltatarO growth, OD600, 18 h, stronger effect = lower value, screened at 18.75 µg/mL (by protocol)

| SMILES | survival |
| --- | --- |
| Cc1ccc2oc(-c3ccc(C)c(NC(=O)c4ccc5c(c4)OCCO5)c3)nc2c1 | 48% (inactive) |
| CCc1cccc(C)c1NC(=O)Cn1ccn(-c2ccc(F)cc2)c(=O)c1=O | 52% (inactive) |
| CCCCSCCCNC(=O)CN1C(=O)c2cccnc2Oc2ccc(Cl)cc21 | 94% (inactive) |
| O=C(c1ccc(Cl)cc1)N1CCCCC1CCN1CCOCC1 (stereo not given) | 104% (inactive) |
| COc1ccccc1C(=O)Nc1ccc(C(=O)OCc2cc(=O)n3ccsc3n2)cc1 | 96% (inactive) |
| Cc1cccc(C(=O)NC(c2n[nH]c(=S)n2C)C(C)C)c1 (stereo not given) | 111% (inactive) |
| Cc1ccc(Nc2c3c(nc4nncn24)CCC3)cc1 | 62% (inactive) |
| Cc1noc(NS(=O)(=O)c2ccc(NC(=O)COc3ccccc3Br)cc2)c1C | 53% (inactive) |
| CCCNC(=O)CCn1nc(-c2ccccc2)c2ccccc2c1=O | 70% (inactive) |
| CCCCN(CCCNC(=O)c1cc(Nc2ccc(OC)cc2OC)nc2ccccc12)Cc1ccccc1 | 99% (inactive) |
| Cc1cccc(NC(=O)NC2COc3ccccc3C2)c1C (stereo not given) | 69% (inactive) |
| COc1cccc(C(=O)Nc2ccc3nc(N4CCC(C)CC4)cc(C)c3c2)c1 | 47% (inactive) |
| COc1cc(C2CC(=O)c3c([nH]c(C(=O)OCc4ccc(C)cc4)c3C)C2)cc(OC)c1OC (stereo not given) | 83% (inactive) |
| Cc1ccc(-c2nnc(Nc3cccc(Cl)c3)c3ccccc23)cc1S(=O)(=O)N1CCCCC1 | 65% (inactive) |
| Cc1ccc2c(c1)c(=O)c1ccccc1n2CCCC(=O)Nc1ccc(C)c(F)c1 | 105% (inactive) |
| CCOC(=O)CCNC(=O)N1CCN(S(=O)(=O)c2ccc3c(ccn3C)c2)CC1 | 89% (inactive) |
| CN(C1CCCCC1)S(=O)(=O)c1ccc(C(=O)Nc2sc3c(c2C(N)=O)CC(C)(C)NC3(C)C)cc1 | 84% (inactive) |
| Cc1ccc(Cn2c(CNC(=O)CCc3ccccc3)nc3cccnc32)cc1 | 97% (inactive) |
| CCCc1cnc2c(c1SCc1ccc(C(F)(F)F)cc1)c(=O)n(C)c(=O)n2C | 54% (inactive) |
| CCOc1ccc(-c2nonc2NC(=O)c2ccccc2C)cc1 | 107% (inactive) |
| CCc1ccc(Cn2c(CNS(=O)(=O)c3ccc(C)c(C)c3)nc3cccnc32)cc1 | 81% (inactive) |
| COc1cc(C(=O)N(Cc2ccc(C(C)C)cc2)C2CCS(=O)(=O)C2)cc(OC)c1OC (stereo not given) | 46% (active) |
| COc1cccc(CNc2nc3c(-c4ccccc4)nnn3c3ccccc23)c1 | 84% (inactive) |
| COc1cccc(CN(C(=O)c2oc3ccccc3c2C)C2CCS(=O)(=O)C2)c1 (stereo not given) | 69% (inactive) |
| Cc1nc2ccc(S(=O)(=O)CCC(=O)Nc3ccc(C(C)C)cc3)cc2s1 | 50% (inactive) |
| COc1ccc(CCNC(=O)CCCn2c(=O)c3cccn3c3ccc(F)cc32)cc1OC | 43% (active) |
| Oc1ccc(-c2nc(-c3ccccc3)c(-c3ccc(Br)cc3)[nH]2)cc1 | -4% (active) |
| O=C(NCCc1ccccc1)c1ccc(Cn2c(=O)c3cccn3c3cccnc32)cc1 | 51% (inactive) |

| SMILES | survival |
| --- | --- |
| CCC(=O)N1CCc2cc(Br)cc(S(=O)(=O)CCC(=O)Nc3ccccc3C)c21 | 87% (inactive) |
| O=C(NCC(c1cccnc1)N1CCc2ccccc21)c1cccc(F)c1 (stereo not given) | 44% (active) |
| CCc1ccc(CNC(=O)c2cc3c(s2)-c2ccccc2OC3)cc1 | 61% (inactive) |
| CCc1nn(CCCC(=O)NCc2ccccc2OC)c(=O)c2cc3occc3n12 | 84% (inactive) |
| COc1ccc(NC(=O)c2c(NC(=O)Cc3ccccc3)sc3c2CCCC3)cc1 | 124% (inactive) |
| COC(=O)C(C)Sc1nc2c([nH]c3ccccc32)c(=O)n1-c1ccc(OC)cc1 (stereo not given) | 64% (inactive) |
| COc1ccc(CCNC(=O)c2ccc3nc(Cc4ccccc4)oc3c2)cc1OC | 99% (inactive) |
| CCOc1ccccc1NC(=O)C1=C(C)Nc2ncnn2C1c1ccccn1 (stereo not given) | 25% (active) |
| COc1ccc(-c2cc3nc(-c4ccc(Br)cc4)cc(C(F)(F)F)n3n2)cc1 | 51% (inactive) |
| CC(Sc1ncc(S(=O)(=O)c2ccc(C(C)C)cc2)c(N)n1)C(=O)Nc1ccccc1 (stereo not given) | 60% (inactive) |
| Cc1c(Cl)cccc1NC(=O)Cn1nnc2sc3c(c2c1=O)CCCC3 | 75% (inactive) |
| Cc1cccc(OCCOCCn2c(-c3ccc(Cl)cc3)nc3ccccc3c2=O)c1C | 60% (inactive) |
| CCc1ccccc1NC(=O)C1CCN(c2cnccn2)CC1 | 43% (inactive) |
| O=C(COc1ccccc1)Nc1ccc(C(=O)OCc2cc(=O)n3nc(C4CC4)sc3n2)cc1 | 76% (inactive) |
| O=C(Cn1c(=O)n(-c2ccccc2)c(=O)c2ccc(C(=O)NCc3ccc4c(c3)OCO4)cc21)Nc1ccc(F)cc1 | 64% (inactive) |
| COc1cccc(CNC(=O)Nc2ccc3c(c2)N(C)C(=O)c2ccccc2S3)c1 | 42% (active) |
| COc1ccc(-c2ccc(CNCCCSc3nnnn3C)o2)cc1Cl | 79% (inactive) |
| Cc1nc2ccccn2c(=O)c1NC(=O)c1ccc(F)c(F)c1 | 99% (inactive) |
| CCOC(=O)COc1nc(C)c(Br)c(OC)n1 | 81% (inactive) |
| COc1ccccc1CNc1nc2ccccc2c2nc(-c3cccnc3)nn12 | 48% (active) |
| COc1cccc(C(=O)Nc2nc3ccc(S(=O)(=O)N4CCCC4)cc3s2)c1 | 79% (inactive) |
| COc1ccc(Nc2nnc(-c3ccc(C)c(S(N)(=O)=O)c3)c3ccccc23)cc1 | 70% (inactive) |
| CCc1cccc(CC)c1NC(=O)c1c(C)oc2ccc(O)c(CN3CCCC3)c12 | 113% (inactive) |
| Cc1ccc2oc(-c3ccc(Cl)c(NC(=O)c4cc5ccccc5o4)c3)nc2c1 | 39% (active) |
| O=C(NCC(c1ccco1)S(=O)(=O)c1ccc(Cl)cc1)c1ccc(C(F)(F)F)cc1 (stereo not given) | 17% (active) |
| CC(C)OC(=O)Cn1nnc(-c2ccccc2)n1 | 82% (inactive) |
| COc1ccc(C(=O)NC2CC(=O)N(c3ccc4c(c3)OCCO4)C2)cc1 (stereo not given) | 100% (inactive) |
